# Compound activity as filed in PubChem BioAssay.
# Cruzain inh Det: qHTS Assay for Promiscuous and Specific Inhibitors of Cruzain (with detergent); Potency, µM, for inactives: max response, negative = inhibition, hits mostly inhibitors; purified cruzain, Z-FR-AMC fluorescence, 0.01% Triton; actives 0.43% (n = 200,000); AID 1478, 2009;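 further: plate controls were neutral wells for no effect and buffer without enzyme for full effect; nearly all actives have a fitted effect of over 40% in size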
# Target sequence (P25779 123-467 limits assumed): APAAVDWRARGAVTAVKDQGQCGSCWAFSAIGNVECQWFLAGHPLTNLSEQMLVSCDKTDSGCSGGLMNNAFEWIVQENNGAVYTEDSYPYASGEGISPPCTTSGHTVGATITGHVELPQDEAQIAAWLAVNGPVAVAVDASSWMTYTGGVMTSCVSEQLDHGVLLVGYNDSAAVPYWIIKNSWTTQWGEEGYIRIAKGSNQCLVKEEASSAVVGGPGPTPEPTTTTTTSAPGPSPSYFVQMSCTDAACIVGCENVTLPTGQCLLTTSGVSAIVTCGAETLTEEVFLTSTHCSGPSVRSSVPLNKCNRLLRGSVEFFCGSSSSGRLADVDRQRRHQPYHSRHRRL
#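 Cruzain (1.5 nM) preincubated 15 min at RT with compound in 100 mM sodium acetate pH 5.5, 5 mM DTT, 0.01% Triton X-100. Reaction started with 2 uM Z-FR-AMC; AMC fluorescence (ex 360/em 450 nm) change over 60 s gave rate.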
# Cruzain noTriton: qHTS Assay for Promiscuous and Specific Inhibitors of Cruzain (without detergent); Cruzipain (Trypanosoma cruzi), P25779; actives 2.3% (n = 200,000); purified cruzain, Z-FR-AMC fluorescence, no detergent; AID 1476, 2009; Potency, µM, for inactives: max response, negative = inhibition, usual class: inhibitors;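 further: plate controls were enzyme without inhibitor for no effect and buffer without enzyme for full effect; nearly all actives have a fitted effect of over 40% in size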
#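 Detergent-free condition (0.00005% Triton X-100) in acetate buffer pH 5.5 with DTT. 1.5 nM enzyme and compound were pre-mixed 15 min, then 2 uM Z-FR-AMC substrate added; reaction progress from fluorescence change between first and third reads (60 s).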
# * = called active by the depositor; ? = inconclusive. This is a sample that favours compounds with a hit; in the whole collection about 2.6% have one here. The call rests on the fitted dose curve; in most records, active means well fitted curve in the direction sought with a large enough effect; inconclusive means small, poorly fitted or top-dose-only effect, or another doubt; inactive means no such curve, though single readings can be large; an effect the other way counts as inactive or inconclusive. Potency means the concentration at half of the fitted maximal effect.
SMILES,Cruzain inh Det,Cruzain noTriton
CC(C)CC(=O)Nc1cc([N+](=O)[O-])ccc1Cl,2%,-8%
CC(=O)c1cccc(NC(=O)C(OC(=O)c2ccccc2NS(=O)(=O)c2cccs2)c2ccccc2)c1 (stereo not drawn),-3%,7.9µM*
CCc1ccc(N2C(=O)NC(=O)/C(=C\c3cccn3CCOc3ccc(C(C)C)cc3)C2=O)cc1,-1%,10µM*
CCOCCCNC(=O)c1c(NC(=O)c2cc(=O)c3ccccc3o2)sc2c1CCC2,-1%,-8%
CC12CCC(C(=O)N(CSC(=S)N/N=C\c3ccccc3O)C1=O)C2(C)C (stereo not drawn),-19%,?
C=CCNc1nc(-c2sc(NC(=O)CC)nc2C)cs1,-10%,?
Cc1ccc(CNC(=O)c2ccc3nc4[nH]c5ccccc5c4nc3c2)cc1,-6%,25µM*
O=C(Nc1ccccc1N1CCN(c2ccc(F)cc2)CC1)C12CC3CC(CC(C3)C1)C2,-3%,25µM*
Cc1ccc2[nH]c(CSc3nnc(NC(=O)c4ccccc4C)s3)cc(=O)c2c1,4%,-8%
O=C(CN1C(=O)c2ccccc2S1(=O)=O)c1ccccc1,-4%,-16%
O=C(Nc1ccc(N2CCN(C(=O)c3ccccc3)CC2)cc1)c1ccc(Br)o1,-5%,?
COc1ccc(C(=O)N/N=C/c2ccc(OC)c(CN3CCCc4ccccc43)c2)cc1,-7%,16µM*
C=CCOCC1CO1 (stereo not drawn),8%,-2%
COc1ccccc1C(=O)Nc1cc2cc(Br)ccc2oc1=O,-2%,16µM*
Cc1ccc(N=Nc2c(O)ccc3cc(S(=O)(=O)O)ccc23)cc1,-14%,?
N#C/C(=C\c1ccc(-c2ccccc2C(=O)O)o1)c1nc2ccccc2[nH]1,-1%,-1%
COc1ccc(Cl)cc1Nc1nc(-c2sc(NC(=O)CC(C)C)nc2C)cs1,-2%,20µM*
CC1=C(C(=O)Nc2ccc(C)cc2C)C(c2cc(Br)ccc2F)n2ncc(C(=O)Nc3ccc(C)cc3)c2N1 (stereo not drawn),-1%,-29%
Cc1cc(C)c(NC(=O)C2c3ccccc3Oc3ccccc32)c(C)c1,4%,13µM*
O=C(Cc1ccccc1)NCC(=O)OCC(=O)c1ccc(Cl)c([N+](=O)[O-])c1,?,16µM*
COc1ccc(NC(=O)C2CCN(S(=O)(=O)c3c(C)noc3/C=C/c3cccs3)CC2)cc1,-2%,-10%
Cc1ccc(C(=O)NCCSc2c(C)[nH]c3ccccc23)cc1[N+](=O)[O-],-8%,-2%
CCOC(=O)c1sc(N/N=C/c2ccccc2)nc1C,-6%,?
COc1ccccc1-c1cc(C(=O)N/N=C/c2cccs2)c2ccccc2n1,-10%,-13%
COc1ccc(C(=O)NNC(=S)NC(=O)c2cc(-c3ccccc3)nc3ccccc23)cc1,-1%,?
SMILES,Cruzain inh Det,Cruzain noTriton
Cc1ccc(Sc2c(C(=O)NCc3ccccc3C)[nH]c3ccccc23)cc1,-7%,28%
Cc1cccc(C(=O)N2CCc3cc(CNC(=O)c4cc5ccccc5[nH]4)ccc32)c1,-1%,32µM*
Cc1ccccc1-c1noc(CSc2nc(-c3ccc(F)cc3)cc(=O)[nH]2)n1,1%,-28%
CS(=O)(=O)N1CCc2cc(-c3csc(NC(=O)Cc4cccs4)n3)ccc21,3%,20µM*
Cc1nnc(SCC2=C(C(=O)O)N3C(=O)C(NC(=O)Cn4cnnn4)[C@@H]3SC2)s1 (stereo partly drawn),3%,-3%
O=C(Nc1ccccc1)c1ccc(-c2ccc(Br)cc2)o1,-8%,-7%
Cc1cn2c(=O)cc(COc3ccccc3NC(=O)c3ccccc3C)nc2s1,0%,-9%
Cc1ccc(C(=O)c2oc3ccccc3c2NC(=O)c2cc(-c3ccccc3O)n[nH]2)cc1,0%,?
Cc1ccc(C)c(NC(=O)c2nc(S(C)(=O)=O)ncc2N(Cc2ccc(C(C)(C)C)cc2)Cc2ccco2)c1,-3%,7.9µM*
Cc1ccc(-c2nnc(NCc3nc4ccccc4[nH]3)c3ccccc23)cc1S(=O)(=O)N1CCCCC1,-2%,13µM*
CCCC12CN3CC(C)(CN(C1)C3c1ccc(CC)cc1)C2=O (stereo not drawn),2%,-2%
C=CCCC(=O)Nc1nc(C)c(-c2csc(Nc3ccc(Cl)cc3Cl)n2)s1,-1%,?
C=C1C[C@]23CC[C@H]4C(CO)(CO)C[C@@H](O)C[C@@]4(C)[C@@H]2CC[C@H]1C3,1%,?
Cc1cc2nc(-c3cc(NC(=O)c4cc5ccccc5o4)ccc3Cl)oc2cc1C,-1%,13µM*
COc1ccc(-c2cccc(NS(=O)(=O)c3cc(C)ccc3OC)c2)nn1,-2%,10%
CN(C)c1ncc2nc(-c3cc(F)cc(F)c3)c(=O)n(C3CC3)c2n1,3%,14%
O=C1OC(=O)c2c(Cl)c(Cl)c(Cl)c(Cl)c21,4%,3%
